Experimental data taken from PubChem BioAssay (NCI).
This is part of a sample that, as a whole, favours compounds with a hit. Of some 79,000 tested, about 15% had one in any assay. Rule as the data show it: active = growth inhibition above about 70%; inactive = the rest. Where a SMILES comes first, the peptide text is derived from it. [ ]: non-standard residue; d: D form. ΔPro = O=C(O)[CH]1C=CCN1

Columns and labels:
[1] = NCI Yeast Anticancer Drug Screen. Data for the rad50 strain (AID 155);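 also: 0% = growth of vehicle-only cultures of the same strain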; settings: S. cerevisiae rad50 strain growth inhibition; at 50.0 µM; stronger effect = higher value
Method in brief: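 Inhibition values express reduced yeast growth in compound-treated cultures relative to vehicle-treated controls.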

[2] = NCI Yeast Anticancer Drug Screen. Data for the mec2-1 strain (AID 157); settings: S. cerevisiae mec2-1 strain, at 50.0 µM, stronger effect = higher value
Method in brief: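 Cells of the genetically defined mec2-1 yeast strain are incubated with test compound. Inhibition of growth is calculated against vehicle-treated controls.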

[3] = NCI Yeast Anticancer Drug Screen. Data for the sgs1 mgt1 strain (AID 161);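 also: 0% = growth of cultures given vehicle only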; settings: S. cerevisiae sgs1 mgt1 strain, at 50.0 µM, stronger effect = higher value
Method in brief: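 Inhibition of yeast growth, normalised to vehicle-treated controls, is reported for a strain bearing genetic alterations in DNA damage repair.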

[4] = NCI Yeast Anticancer Drug Screen. Data for the cln2 rad14 strain (AID 165);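 also: 0% = growth equal to vehicle treated cultures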; settings: S. cerevisiae cln2 rad14 strain, at 50.0 µM, stronger effect = higher value
Method in brief: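 The screen exposed genetically defined yeast (cln2 rad14) to test compounds and scored growth inhibition relative to vehicle-treated controls.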

[5] = NCI Yeast Anticancer Drug Screen. Data for the bub3 strain (AID 167); settings: S. cerevisiae bub3 mutant strain, at 50.0 µM, stronger effect = higher value
Method in brief: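 Steps: expose the mutant yeast strain to compound; grow alongside vehicle-treated cultures; measure growth; express inhibition against the vehicle cultures.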

[6] = NCI Yeast Anticancer Drug Screen. Data for the mlh1 rad18 strain (AID 175); settings: S. cerevisiae mlh1 rad18 strain growth inhibition; at 50.0 µM; stronger effect = higher value
Method in brief: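 Compound-treated yeast growth, normalised to vehicle controls. Strain bears defined DNA repair mutations.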

Measured: growth inhibition

O=C(O)C1C=CCN1C(=O)C1C=CCN1C(=O)C1C=CCN1 (stereo unspecified) (H-[ΔPro]-[ΔPro]-[ΔPro]-OH; configuration not given here)
inactive: [1] -68.7% | [2] -38.6% | [3] -25.5% | [4] 0.05% | [5] 0.25% | [6] -31.5%

CCCCCOC(=O)c1cc2ccccc2cc1O
inactive: [1] -3% | [2] -8.05% | [3] -8.95% | [4] -39.6% | [5] 30.1% | [6] -7.8%

OCCCCCCCCCCCO
inactive: [1] 16.9% | [2] 2.3% | [3] 4.35% | [4] -15.5% | [5] 12.6% | [6] -19.9%

CC(C)(C)NNC(=O)/C(=C/c1ccc([N+](=O)[O-])cc1)NC(=O)c1ccccc1
inactive: [1] 11.6% | [2] -17.3% | [3] -8.5% | [4] 5.2% | [5] -6.2% | [6] -15.7%

CC(C)c1ccc(/C=C2/C=C(c3ccc4ccccc4c3)OC2=O)cc1
inactive: [1] -9.25% | [2] -1.7% | [3] -31.8% | [4] -3.75% | [5] -17.8% | [6] -18.9%

CC(C)c1ccccc1OC(=O)c1cccc(Br)c1
inactive: [1] -19% | [2] -1.95% | [3] 0.35% | [4] -23.1% | [5] 13.9% | [6] 1.5%

NC(=O)c1cc2ccccc2c2ccccc12
inactive: [1] 0.65% | [2] -23.8% | [3] -15.6% | [4] -33.3% | [5] -1% | [6] -3.85%

CC(C)(C)c1ccc(C(O)(c2ccc(C(C)(C)C)cc2)c2ccc(C(C)(C)C)cc2)cc1
inactive: [1] 12.8% | [2] -3.85% | [3] -22.2% | [4] 8.25% | [5] -19.9% | [6] -34.3%

Nc1nn(CC(O)CO)c(=O)s1 (stereo unspecified)
inactive: [1] 4.85% | [2] 15.7% | [3] 2.4% | [4] 11.8% | [5] 8.1% | [6] 8%

CC(=O)c1ccc(C)c([N+](=O)[O-])c1
inactive: [1] -13.2% | [2] -5.65% | [3] -11.6% | [4] -48.1% | [5] -7.15% | [6] -0.6%

CN1CCc2cc3c(cc2C(=O)Cc2ccc4c(c2C1)OCO4)OCO3
inactive: [1] -14.7% | [2] -13.8% | [3] -8.35% | [4] 10.4% | [5] -13.4% | [6] -27.3%

COc1ccc(S(=O)(=O)/N=C(/C2CC3=CCC4C5CCC(=O)C5(C)CC(=O)C4C3(C)C2)N2CCCC2)cc1 (stereo unspecified)
inactive: [1] 5.75% | [2] 4.9% | [3] 1.85% | [4] -11.6% | [5] -1.35% | [6] -18%

CCOC(=O)C1CCC/C1=N/Nc1ccc([N+](=O)[O-])cc1[N+](=O)[O-] (stereo unspecified)
inactive: [1] -1% | [2] 10.6% | [3] 3.25% | [4] -21.9% | [5] -5.3% | [6] -4.75%

N#CC(C(=O)CCc1nc2ccccc2[nH]1)c1nc2ccccc2s1 (stereo unspecified)
inactive: [1] 6.75% | [2] -3.5% | [3] -9.55% | [4] -17.8% | [5] 4.35% | [6] -0.6%

Cc1ccc(S(=O)(=O)N/N=C2/CCC(C(C)(C)C)CC2Br)cc1 (stereo unspecified)
inactive: [1] 3.9% | [2] -2.4% | [3] -6.35% | [4] -2.9% | [5] 17.4% | [6] 2.1%

NC(=O)NNCc1ccccc1
inactive: [1] -9.35% | [2] -0.3% | [3] -27.2% | [4] -17.4% | [5] -5.6% | [6] -53.8%

COC(=O)/C=C(\C(=O)OC)c1cc(C)c2cc(C(C)C)ccc(C)c1-2
inactive: [1] 4.25% | [2] -22.2% | [3] 13% | [4] 13.8% | [5] -7.5% | [6] 17.9%

NC(=O)C(N)Cc1ccc(OCc2ccccc2)c(OCc2ccccc2)c1 (stereo unspecified)
inactive: [1] 1.4% | [2] 3.35% | [3] 7.3% | [4] -12.8% | [5] 2.45% | [6] 26.2%

CC(=O)OCC(=O)[C@@]1(O)CC[C@H]2[C@@H]3CCC4=CC(=O)CC[C@]4(C)[C@H]3C(=O)C[C@@]21C
inactive: [1] -25.1% | [2] -23.6% | [3] -6.85% | [4] 4.2% | [5] -17.9% | [6] -21.3%

CCc1ccccc1OCC1CO1 (stereo unspecified)
inactive: [1] 10.9% | [2] 3.5% | [3] 11.2% | [4] 2.2% | [5] -11.9% | [6] 18.2%

NC(=O)NCSCNC(N)=O
inactive: [1] -0.7% | [2] -0.2% | [3] -7.35% | [4] 8.15% | [5] -2.75% | [6] 4.5%

O=c1[nH]ncc(N/N=C(/C=C/c2ccc(C/C(=N/Nc3cn[nH]c(=O)c3Cl)c3ccccc3)cc2)c2ccccc2)c1Cl
inactive: [1] 30.1% | [2] 8.8% | [3] 33.2% | [4] -15.6% | [5] 9.65% | [6] 4%

N#CCC(=O)N1CCCCC1
inactive: [1] -8.3% | [2] -12.1% | [3] 9.9% | [4] -3.15% | [5] 3.1% | [6] -19.8%

O=C(O)/C=C(/Br)c1ccccc1
inactive: [1] -28.9% | [2] 7.9% | [3] -13.8% | [4] -1.55% | [5] 1.4% | [6] -24.4%

C=CCNC(=O)C[n+]1cccc(C(=O)NC)c1
inactive: [1] 22.6% | [2] 8.35% | [3] -9.15% | [4] -5.35% | [5] -0.45% | [6] -17.8%

COc1ccc(C)cc1NC(=S)NC(=O)C(C)Oc1ccccc1 (stereo unspecified)
inactive: [1] 11.8% | [2] 46.5% | [3] 59.5% | [4] -27% | [5] 28.6% | [6] 32.9%

Nc1nc(CCC(=O)Nc2cccc(C(F)(F)F)c2)cc(-c2cccc3ccccc23)n1
inactive: [1] -15.2% | [2] 17.4% | [3] 29.1% | [4] 0.8% | [5] 23.1% | [6] 2.3%

O=C(SCSC(=O)c1ccccc1)c1ccccc1
inactive: [1] -11.3% | [2] 10.9% | [3] -4.75% | [4] -18.5% | [5] 32.8% | [6] 2%

S=c1nc[nH]c2c1ncn2Cc1ccccc1
inactive: [1] 5.55% | [2] 4.25% | [3] -14.3% | [4] 1.3% | [5] 4.9% | [6] 2.35%

C=CCc1ccc(OC(=O)Nc2ccc(S(=O)(=O)CC)cc2)c(OC)c1
inactive: [1] 1.65% | [2] -12.8% | [3] -26.4% | [4] -19.9% | [5] -14.2% | [6] -10.3%

OC1CC2CCCCC2CC1C1CCCCC1 (stereo unspecified)
inactive: [1] 4.15% | [2] -11.2% | [3] -7.25% | [4] -25.6% | [5] -23.7% | [6] 0.85%

O=C(O)CCBr
inactive: [1] 8.1% | [2] -10.1% | [3] 44.5% | [4] 0% | [5] 6.5% | [6] 43.8%

O=C(O)c1ccnc(-c2ccc(Cl)cc2)c1
inactive: [1] 5.5% | [2] 5.75% | [3] -1.65% | [4] -17.2% | [5] -16.8% | [6] 9.05%

Cc1ccc(S(=O)(=O)N2CCC(N)=N2)cc1
inactive: [1] 4.8% | [2] -6.7% | [3] -3.75% | [4] -18.4% | [5] 0.45% | [6] -4.85%

Cc1nc2cc(Nc3ccccc3C(=O)O)ccc2s1
inactive: [1] -43.3% | [2] -36.6% | [3] -50.6% | [4] -0.7% | [5] -22.2% | [6] -25.9%

OC1CCC2=C(C1)C1CCC2C1 (stereo unspecified)
inactive: [1] 9.05% | [2] -10.7% | [3] -11.8% | [4] -18.4% | [5] -12% | [6] 15.8%

COc1ccc(OC)c(Cc2ccc(NC(C)=O)cc2)c1
inactive: [1] 4.75% | [2] -2.15% | [3] 3.3% | [4] -38.2% | [5] -0.75% | [6] -2.65%

CCOc1ccc(NC(=S)NC=C(C(N)=O)C(N)=O)cc1
inactive: [1] -47.3% | [2] -41.3% | [3] -10.7% | [4] 19.2% | [5] 3.9% | [6] -22.6%

CN(C)c1ccc(/C=C/c2ccnc3ccc(Cl)cc23)cc1
inactive: [1] 23% | [2] 22.5% | [3] 32.1% | [4] 5.85% | [5] 21.6% | [6] 34%

COc1ccccc1NC(=O)CC(=O)N/N=C/c1ccc(N(CCC#N)S(=O)(=O)c2ccccc2)cc1
inactive: [1] -48.4% | [2] 0.8% | [3] -20.6% | [4] 10.4% | [5] -15.8% | [6] -14.5%

COc1ccc(-c2cc(=O)c3ccc(O)cc3o2)c(OC)c1OC
inactive: [1] -4.7% | [2] -10.4% | [3] -8.35% | [4] 6.65% | [5] -2.65% | [6] -1.75%
